The values that follow come from PubChem BioAssay AID686970 (National Center for Advancing Translational Sciences (NCATS), 2013).

Each structure is given as a SMILES string. The whole screen tested about 360,000 compounds, of which about 6,000 (1.7%) were called active. Entries that show only a call come without a potency. About 8% were inconclusive and are not listed. The call rests on the fitted dose curve; in most records, active means well fitted cell-killing curve with a large enough effect; inconclusive means small, poorly fitted or top-dose-only effect, or effect the other way; inactive means flat fitted curve, though single readings scatter. Many of the other results were omitted from the sample, so actives are more common in it than they were.
Potency means the concentration at half of the fitted maximal effect.

This assay is described as follows: qHTS for induction of synthetic lethality in tumor cells producing 2HG: qHTS for the HT-1080-NT fibrosarcoma cell line. Further: nearly all actives have a fitted effect of over 55% in size. Conditions: HT-1080-NT fibrosarcoma viability, CellTiter-Glo ATP luminescence, 48 h; series mostly up to 46.1 µM. From the text:
Unbiased genomic sequencing for 22 glioma genomes found recurrent mutation of IDH1 on chromosome 2q33, a gene encoding the cytosolic isoform of IDH1 associated with the tricarboxylic acid cycle (TCA) that catalyzes the oxidative decarboxylation of isocitrate, yielding alpha-ketoglutarate and CO2 via NADP+ to NADPH conversion. Subsequent studies confirmed the recurrent IDH mutations in up to 70% of secondary gliomas and in 10% of AML cases. In addition, the somatic mutation of cancer-associated IDH1 is a point mutation resulting in various amino-acid substituents at Arginine132 (IDH1 R132), a key residue found in the enzyme's active site that when mutated, results in the loss-of-function in metabolizing isocitrate but confers a gain-of-function to produce the oncometabolite 2-hydroxyglutarate (2HG). This in effect defines IDH1 as an oncogene and provides an extraordinary opportunity to discover chemical probes against mutant IDH1 that may translate into much needed new therapies for glioma and AML patients.
This assay aims to perform a synthetic lethal screen for chemical probes specific for 2HG-producing tumor cells using matched paired cell lines (1) HT-1080-NT fibrosarcoma cell line that overproduces 2HG and (2) HT-1080-IDH1KD cell line which has IDH1 expression knocked-down. Desirable compounds are toxic to the NT fibrosarcoma cells but not to the IDH1KD cell line. The data in this AID corresponds to the results of the qHTS against the HT-1080-NT fibrosarcoma cell line.
[1] Dang L, Jin S, Su SM. IDH mutations in glioma and acute myeloid leukemia. Trends of Mol Med. 2010; 16(9): 387-97.
[2] Dang L et al. Cancer-associated IDH1 mutations produce 2-hydroxyglutarate. Nature. 2010; 465(7300):966.
NIH Molecular Libraries Probe Production Centers Network [MLPCN]
NIH Chemical Genomics Center [NCGC]
Assay Submitter (PI): Lenny Dang Ph.D., Agios Pharmaceuticals
Suspensions of trypsinized HT-1080-NT cells were dispensed into white, tissue culture-treated, solid 1536-well plates at 5uL/well (750 cells/well final concentration) in RPMI medium supplemented with 5% FBS. Plates were incubated at 37 degrees C for 2 hours, after which 23 nL of compounds or DMSO were delivered to each well using a pin tool. Plates were then incubated at 37 degrees C for an additional 48 hours. CellTiter-Glo viability reagent (Promega) was dispensed into wells (2.5uL/well) and incubated at room temperature for 10 minutes. The plates were measured on a PerkinElmer ViewLux plate reader for luminescent signal (clear filter, 1 sec exp). DMSO-treated control wells and media-only (no cells) control wells were used to normalize %Activity of identified toxic compounds; DMSO-treated wells corresponded to 0%Activity (100% viability), while media-only controls were used to normalize 100%Activity (0% viability).
Concentration-response curves were fitted to the signals arising from the resulting luminescence. The concentration-effect curves were then classified based on curve quality (r2), response magnitude and degree of measured activity, and compounds were subsequently categorized based on their curve class.
In general terms: qHTS replaces the single test concentration by a dilution series.
`O=C(NC1=CC(=O)c2ccccc2C1=O)c1ccccc1`: the Potency is 7.31 µM (active). The result for `COc1ccc(NC(=O)c2nc(-n3nc(C)cc3C)ccc2Cl)cc1Cl` reads “inactive”.

Turning to `COc1ccc(C(C)C)cc1-c1ccc2nncn2c1`, the Potency result is “inactive”. Turning to `CC1CN(C(=O)c2cccc(NS(=O)(=O)c3ccc(Br)cc3)c2)CC(C)O1` (stereo not given), the Potency result was “inactive”. The result for `CC(NC(=O)c1ccccc1F)c1cccc2ccccc12` (stereo not given) reads “inactive”.

`Clc1cc(-c2ccc(/C=N/n3cnnc3)o2)ccc1Br`: the Potency entry is “inactive”. As for `COc1ccccc1-c1cc2nc(NCc3cccc(Cl)c3)ccn2n1`, the entry is “inactive”; as for `Clc1ccc(-c2cc(C3CCNCC3)[nH]n2)c(Cl)c1`, 23.1 µM (active). As to `N#CCCN(C(=O)Nc1ccc(Cl)c(Cl)c1)C1CCCCC1`, the Potency entry was “inactive”.

In the case of `Cc1ccc(S(=O)(=O)N2CC[C@H]3[C@@H](C2)C(=O)C[C@@H](c2ccccc2)N3S(=O)(=O)c2ccc(C)cc2)cc1`, the Potency entry is “inactive”. The result for `Cc1cccc(C)c1NC(=O)N1CC(C)OC(C)C1` (stereo not given) reads “inactive”; that for `CCOC(=O)c1c(NC(=S)SC)sc(C(=O)N2CCc3ccccc3C2)c1C`, “inactive”. As for `COc1ccc(CCNC(=O)c2c(C)nn(-c3ccccc3)c2Cl)cc1`, the entry is “inactive”; as for `CNC(=O)C[C@H]1C(=O)N(Cc2ccccc2)C[C@@H]1CSC`, “inactive”. On to `N#Cc1cccc(NC(=O)c2cc(C3CCCCN3C(=O)CCc3ccccc3)on2)c1` (stereo not given), for which the Potency entry was “inactive”. Turning to `Cn1c(=O)c2cc(NC(=O)NCCc3cccs3)ccc2n1Cc1cccc(C(F)(F)F)c1`, the Potency entry was “inactive”. As for `CC(C)(C)Nc1nc(-c2ccccn2)nc2ccccc12`, the entry is “inactive”.

As to `Cc1ccc(-c2cc(=O)c3ccc(F)cc3[nH]2)cc1`, the Potency entry was “inactive”. As for `Cc1ccc(C(=O)Nc2nc3ccc(Cl)cc3s2)o1`, the entry is “inactive”; as for `O=C(NC1CCCCC1)c1ccc(-c2ccc(Cl)cc2)o1`, 18.4 µM (active). As for `N#Cc1c(-c2cccs2)nc(SCC(=O)c2ccc(Br)cc2)[nH]c1=O`, the entry is “inactive”; as for `CCc1noc(C)c1C(=O)OCC(=O)c1ccc(NC(=O)CC(C)C)cc1`, “inactive”. The result for `Cc1cc(C)cc(OCC(=O)NNC(=O)c2cc3ccccc3oc2=O)c1` reads “inactive”; that for `CCCCc1c(-c2ccc(Br)cc2)ncn1CCc1ccccc1OC`, 9.2 µM (active); that for `Cc1sc2ncnc(SCC(=O)NC3CCS(=O)(=O)C3)c2c1C` (stereo not given), “inactive”. Regarding `C=CC(=O)OCCOCCOCCOCCOC(=O)C=C`, the Potency was 20.6 µM (active). The result for `COc1ccccc1CNC(=O)c1cc(=O)c2ccccc2o1` reads “inactive”; that for `COc1ccc(C(O)C(O)(C(=O)OC(C)C)c2ccc(C)cc2)cc1` (stereo not given), “inactive”; that for `C[C@@H]1CN([C@H](C)CO)C(=O)CCCn2cc(nn2)CO[C@H]1CN(C)S(=O)(=O)c1ccc(Oc2ccccc2)nc1`, “inactive”. As for `O=[N+]([O-])c1ccc(CN2CC(N3CCC(c4ccccc4)CC3)CS2(=O)=O)cc1` (stereo not given), the entry is “inactive”; as for `CC(=O)NN=C(C)c1ccc(NC(=O)C2CC2)cc1`, “inactive”; as for `COc1ccc(C(=O)OCC(=O)Nc2cccc(C(C)=O)c2)cc1OC`, “inactive”. As for `COc1cccc(CN(C)CC(O)COC(c2ccccc2)c2ccccc2C)c1` (stereo not given), the figure is 23.1 µM (active); as for `Cc1ccc(-c2nn(-c3ccccc3)cc2C(=O)NCCCN2CCCC2=O)cc1`, “inactive”.

Take `COc1cccc(/C=N/Nc2ccc(S(=O)(=O)Nc3ccccc3C(=O)O)cc2[N+](=O)[O-])c1O`: the Potency result is “inactive”. In the case of `COc1ccc(NC(=O)C2Cc3c(-c4ccc5c(c4)OCO5)ccnc3O2)cn1` (stereo not given), the Potency is 5.8 µM (active). Regarding `C[C@H](O)[C@@H]1C(=O)N2CCc3c([nH]c4ccccc34)[C@@H]2C[C@@H]1N(C)C(=O)Nc1ccc(F)cc1`, the Potency result is “inactive”. The result for `CCOC(=O)c1cc2cc(OC)ccc2n1C1CCN(C)CC1` reads “inactive”. The result for `Cc1cccc(C(=O)Nc2ccc(C(=O)N/N=C/c3cccc(C)n3)cc2)c1` reads “inactive”; that for `COc1cccc(C(NC(C)=O)c2nc(-c3ccccc3OC)cs2)c1` (stereo not given), “inactive”; that for `CCc1nc2ccc(C(=O)N(C)CCN(C)C)cn2c1N(CC)CCOC`, “inactive”. The result for `CCc1nnc(NC(=O)c2ccc(S(=O)(=O)NC3CCCCC3)cc2)s1` reads 6.31 µM (active).

On to `COc1ccc(Cl)cc1NC(=O)CN(C)C(=O)c1cn(-c2ccccc2)nc1-c1cccs1`, for which the Potency entry is “inactive”. The result for `CCOc1ccc(NC(=O)CSc2nnc3c(n2)[nH]c2ccc(S(=O)(=O)N4CCOCC4)cc23)cc1` reads “inactive”; that for `CN1OC[C@@H]2CN(S(=O)(=O)c3cccc4ccccc34)[C@H](c3ccc(N4CCCCC4)cc3)C[C@@H]21`, “inactive”; that for `COc1ccc(OCC(O)CN(C)C(=O)C(C)Oc2ccccc2)cc1` (stereo not given), “inactive”. The result for `CCN(/N=C/c1ccccc1)c1cc(=O)n(C)c(=O)[nH]1` reads “inactive”; that for `CN1OC[C@@H]2CN(C(=O)c3cccc4ccccc34)[C@H](c3ccc(N4CCCCC4)cc3)C[C@@H]21`, “inactive”; that for `COc1cccc(CNc2nc(NCc3ccccc3OC)nc3ccsc23)c1`, 23.1 µM (active).

Take `O=C(Nc1nnc(S(=O)(=O)N2CCOCC2)s1)c1cccc(Br)c1`: the Potency entry is “inactive”. The result for `CCn1cc(CN2CCC(C(=O)Nc3cccc(-c4cccc(Cl)c4)c3)CC2)cn1` reads 14.6 µM (active); that for `CCCCNC(=O)OC1CC2CC1[C@H]1CCCCN1C2=O` (stereo not given in full), “inactive”; that for `CC1(C)OC(=O)C2=C(C[C@@H](C3CCCCC3)O[C@@H]2c2ccc(Cl)cc2)O1`, “inactive”. `CC1=CC(C)(C)NC(=S)N1c1ccccc1`: the Potency is 11.2 µM (active). The result for `COc1ccc(-c2cc3c(c4c2ccn4C)C2CCC3C2)cn1` (stereo not given) reads “inactive”; that for `COc1ccc(OC)c(C(O)c2ncc(-c3cccc(C(F)(F)F)c3)[nH]2)c1` (stereo not given), “inactive”; that for `COc1cccc(-n2nc(C(=O)N3CCN(Cc4ccccc4)CC3)c3ccccc3c2=O)c1`, “inactive”. The result for `CCCCOc1ccc(NC(=O)CSCC(=O)OCC)cc1` reads “inactive”; that for `COc1ccc(/C=C2/CCCc3ccccc3C2=O)cc1`, 8.2 µM (active).

`Cc1nc2ccccn2c(=O)c1NC(=O)c1ccc(Br)o1`: the Potency entry was “inactive”.
